Growth data for 37 compounds are collected here from PubChem BioAssay (NCI).

About 83,000 compounds went through this panel and 20% of them were active in at least one assay; those are over-represented in the sample as a whole.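 Compound tested at a single concentration for 48 hours in 96-well plates; a percent growth value below 10 was scored as active.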 Active and inactive are the calls of the source.

One test relates to ACHN renal. The test can be described thus: NCI-60 one-dose screen, 48 h (100 = growth as untreated, 0 = no growth, -100 = all killed). The settings on record: 10 µM.
On to `COc1cc2c3c(n(CCCNC(C)C)c(=O)c2cc1OC)-c1nc2c(cc1C3=O)OCO2`, for which the growth was 4.04% (active).

Turning to `COc1ccc2cc([C@H](C)C(=O)NCc3ccccc3)ccc2c1`, the growth was 54.9% (inactive).

`O=C(Cn1nc(-c2ccccc2)ccc1=O)NNC(=S)NC1CCCCC1`: the growth is 102% (inactive).

For the compound `CN1CCCN(Cc2ccc(C(=O)Nc3cccc(Nc4ccc5cc(O)ccc5n4)c3)cc2C(F)(F)F)CC1`, the growth was 86.4% (inactive).

For the compound `O=C1Nc2cc(Cl)ccc2/C1=C/c1cccc(OCc2ccccc2)c1`, the growth was 9.76% (active).

Consider `C/C(=C\CC/C=C(\C)CC/C=C(\C)CC[C@@H](O)C(C)(C)O)CC/C=C(\C)CC[C@@H](O)C(C)(C)O`, for which the growth was 37.5% (inactive).

For `O=C(c1ccc([N+](=O)[O-])c([N+](=O)[O-])c1O)n1[nH]c(=O)c2ccccc2c1=O`, the growth was 76.6% (inactive).

As to `O=C(O)CCCCCCCCCCN1C(=O)/C(=C/c2cnc(-c3ccc(Cl)cc3)s2)SC1=S`, the growth is 22.1% (inactive).

For `O=C1Nc2ccc(F)cc2/C1=C/c1cccc(OCc2ccccc2)c1`, the growth is 22.4% (inactive).

As to `COc1ccc(-c2nc(S(=O)(=O)c3ccccc3)c(S(C)(=O)=O)o2)cc1`, the growth was -100% (active).

For the compound `COc1ccc(C(=O)NC(=S)N2CCN(c3ncnc4c3cnn4-c3ccccc3)CC2)cc1`, the growth was 64.3% (inactive).

`C=CC(=O)Nc1nc(-c2cccc(NS(=O)(=O)c3cccc4c(N(C)C)cccc34)c2)cs1`: the growth was -79.8% (active).

On to `Cc1cc(=O)oc2cc(OCCCCOc3ccc(/C=C/C(=O)Nc4cccc(Cl)c4)cc3)ccc12`, for which the growth was 81.4% (inactive).

On to `COc1ccccc1C(=O)NNC(=O)CSc1nc2c(c(=O)[nH]1)CCCC2`, for which the growth is 98.8% (inactive).

As to `NC1=NC(c2ccccc2Cl)N=C(Nc2nn[nH]n2)N1` (centres undefined), the growth was 103% (inactive).

With `COc1ccc2nc(Cl)c(-c3cc(-c4ccccc4)nc(=O)[nH]3)cc2c1`, the growth was 79% (inactive).

With `O=c1[nH]n(C(=S)N/N=C/c2ccc(F)cc2)c(=O)c2ccccc12`, the growth was 82.5% (inactive).

Regarding `O=C(CS(=O)(=O)c1oc(-c2ccc(Cl)cc2)nc1S(=O)(=O)c1ccccc1)N1CCCC1`, the growth is -100% (active).

For `O=C1Nc2cc(Cl)ccc2/C1=C/c1cccc(OCc2ccc(Br)cc2F)c1`, the growth was 30.8% (inactive).

`Cc1nc2c(cnn2-c2ccccc2)c(=O)n1-c1ccc(NC(=O)c2ccc(F)cc2)cc1`: the growth was 61% (inactive).

Consider `S=c1nc(-c2ccccc2)cc(-c2cc3ccccc3nc2Cl)[nH]1`, for which the growth was 77.7% (inactive).

Consider `Cc1ccc(C(=O)Nc2ccc(-n3c(C)nc4c(cnn4-c4ccccc4)c3=O)cc2)cc1`, for which the growth is 61.8% (inactive).

As to `Cc1cc(C)nc(NS(=O)(=O)c2ccc(N/C(N)=N/c3nccc(-c4cccs4)n3)cc2)n1`, the growth was 94.8% (inactive).

For the compound `COc1ccc(CN2[C@H](C(=O)NCc3ccc(C(=O)NO)cc3)Cc3c([nH]c4ccccc34)[C@H]2C2CC2)cc1`, the growth was 76.4% (inactive).

On to `O=C1Nc2ccc(Cl)cc2/C1=C/c1cccc(OCc2ccccc2)c1`, for which the growth is 24.3% (inactive).

As for `O=C(Cn1cc(CSc2nnc3oc4ccccc4n23)nn1)Nc1ccc(Br)cc1`, the growth is 75.2% (inactive).

Turning to `CCN1CCN(c2ccc(NC(=O)Nc3ccc(-c4cc(C(=O)NC)c5ncccc5n4)cc3)cc2C(F)(F)F)CC1`, the growth is -100% (active).

As for `COc1ccc(-c2nc(S(=O)(=O)c3ccc(C)cc3)c(S(=O)(=O)CC(=O)N(C)Cc3ccccc3)o2)cc1`, the growth is 6.56% (active).

In the case of `COC[C@@H](CC(C)C)N=C1NC(=O)/C(=C/c2ccc3ncsc3c2)N1`, the growth was 6.22% (active).

For `CC(C)Sc1nc(NC2CC2)c(C#N)c(-c2ccccc2)n1`, the growth is 53.5% (inactive).

`CCOC(=O)N/C(=C1/OCCN1C)[P+](c1ccccc1)(c1ccccc1)c1ccccc1`: the growth is 107% (inactive).

Take `CS(=O)(=O)Nc1ccc(-c2ccc3c(c2)ncn3-c2ccc(NC(=O)Nc3ccc(Cl)c(C(F)(F)F)c3)cc2)cc1`: the growth was -63.7% (active).

Turning to `CN1CCc2c(sc3ncnc(N/N=C/c4cn(-c5ccccc5)nc4-c4ccc(Cl)cc4)c23)C1`, the growth was 21.7% (inactive).

As for `CC1(c2ccccc2)NC(=O)N(CC(=O)Nc2ccc(C(=O)/C=C/c3ccc(Br)cc3)cc2)C1=O` (centres undefined), the growth is 35% (inactive).

Turning to `O=C(CN1CCN(c2ncnc3c2cnn3-c2ccccc2)CC1)Nc1nncs1`, the growth was -87.5% (active).

Consider `COc1ccc(C=CC(=O)c2ccc(-n3c(C)nc4c(cnn4-c4ccccc4)c3=O)cc2)cc1`, for which the growth is 71% (inactive).

`O=C(c1ccc(-n2c(=O)[nH]c3ccccc3c2=O)cc1)N1CCOCC1`: the growth is 103% (inactive).

The test system of another test is CAKI-1 renal. The description is as above. The settings on record: 10 µM.
Regarding `COc1cc2c3c(n(CCCNC(C)C)c(=O)c2cc1OC)-c1nc2c(cc1C3=O)OCO2`, the growth is 13.7% (inactive).

Take `COc1ccc2cc([C@H](C)C(=O)NCc3ccccc3)ccc2c1`: the growth is 34.7% (inactive).

As for `O=C(Cn1nc(-c2ccccc2)ccc1=O)NNC(=S)NC1CCCCC1`, the growth was 98.6% (inactive).

For the compound `CN1CCCN(Cc2ccc(C(=O)Nc3cccc(Nc4ccc5cc(O)ccc5n4)c3)cc2C(F)(F)F)CC1`, the growth was 74.7% (inactive).

In the case of `O=C1Nc2cc(Cl)ccc2/C1=C/c1cccc(OCc2ccccc2)c1`, the growth was 9.35% (active).

Regarding `C/C(=C\CC/C=C(\C)CC/C=C(\C)CC[C@@H](O)C(C)(C)O)CC/C=C(\C)CC[C@@H](O)C(C)(C)O`, the growth is 47.4% (inactive).

In the case of `O=C(c1ccc([N+](=O)[O-])c([N+](=O)[O-])c1O)n1[nH]c(=O)c2ccccc2c1=O`, the growth was 82.4% (inactive).

In the case of `O=C(O)CCCCCCCCCCN1C(=O)/C(=C/c2cnc(-c3ccc(Cl)cc3)s2)SC1=S`, the growth is 12.2% (inactive).

For `O=C1Nc2ccc(F)cc2/C1=C/c1cccc(OCc2ccccc2)c1`, the growth is 25.9% (inactive).

As to `COc1ccc(-c2nc(S(=O)(=O)c3ccccc3)c(S(C)(=O)=O)o2)cc1`, the growth is -94.2% (active).

Consider `COc1ccc(C(=O)NC(=S)N2CCN(c3ncnc4c3cnn4-c3ccccc3)CC2)cc1`, for which the growth is 28.1% (inactive).

`C=CC(=O)Nc1nc(-c2cccc(NS(=O)(=O)c3cccc4c(N(C)C)cccc34)c2)cs1`: the growth was -87.5% (active).

In the case of `Cc1cc(=O)oc2cc(OCCCCOc3ccc(/C=C/C(=O)Nc4cccc(Cl)c4)cc3)ccc12`, the growth is 73.2% (inactive).

Consider `COc1ccccc1C(=O)NNC(=O)CSc1nc2c(c(=O)[nH]1)CCCC2`, for which the growth was 84.5% (inactive).

On to `NC1=NC(c2ccccc2Cl)N=C(Nc2nn[nH]n2)N1` (centres undefined), for which the growth was 94.5% (inactive).

In the case of `COc1ccc2nc(Cl)c(-c3cc(-c4ccccc4)nc(=O)[nH]3)cc2c1`, the growth was 74.2% (inactive).

As for `O=c1[nH]n(C(=S)N/N=C/c2ccc(F)cc2)c(=O)c2ccccc12`, the growth was 82% (inactive).

With `O=C(CS(=O)(=O)c1oc(-c2ccc(Cl)cc2)nc1S(=O)(=O)c1ccccc1)N1CCCC1`, the growth was -98.7% (active).

With `O=C1Nc2cc(Cl)ccc2/C1=C/c1cccc(OCc2ccc(Br)cc2F)c1`, the growth is 26.9% (inactive).

Regarding `Cc1nc2c(cnn2-c2ccccc2)c(=O)n1-c1ccc(NC(=O)c2ccc(F)cc2)cc1`, the growth is 65.7% (inactive).

Take `S=c1nc(-c2ccccc2)cc(-c2cc3ccccc3nc2Cl)[nH]1`: the growth is 57.2% (inactive).

For the compound `Cc1ccc(C(=O)Nc2ccc(-n3c(C)nc4c(cnn4-c4ccccc4)c3=O)cc2)cc1`, the growth is 72.4% (inactive).

As for `Cc1cc(C)nc(NS(=O)(=O)c2ccc(N/C(N)=N/c3nccc(-c4cccs4)n3)cc2)n1`, the growth is 74.2% (inactive).

Turning to `COc1ccc(CN2[C@H](C(=O)NCc3ccc(C(=O)NO)cc3)Cc3c([nH]c4ccccc34)[C@H]2C2CC2)cc1`, the growth was 72.3% (inactive).

Consider `O=C1Nc2ccc(Cl)cc2/C1=C/c1cccc(OCc2ccccc2)c1`, for which the growth was 34.6% (inactive).

With `O=C(Cn1cc(CSc2nnc3oc4ccccc4n23)nn1)Nc1ccc(Br)cc1`, the growth was 71.2% (inactive).

With `CCN1CCN(c2ccc(NC(=O)Nc3ccc(-c4cc(C(=O)NC)c5ncccc5n4)cc3)cc2C(F)(F)F)CC1`, the growth was -100% (active).

For the compound `COc1ccc(-c2nc(S(=O)(=O)c3ccc(C)cc3)c(S(=O)(=O)CC(=O)N(C)Cc3ccccc3)o2)cc1`, the growth is 42.9% (inactive).

On to `COC[C@@H](CC(C)C)N=C1NC(=O)/C(=C/c2ccc3ncsc3c2)N1`, for which the growth is 4.39% (active).

Take `CC(C)Sc1nc(NC2CC2)c(C#N)c(-c2ccccc2)n1`: the growth was 56.8% (inactive).

For the compound `CCOC(=O)N/C(=C1/OCCN1C)[P+](c1ccccc1)(c1ccccc1)c1ccccc1`, the growth was 102% (inactive).

Regarding `CS(=O)(=O)Nc1ccc(-c2ccc3c(c2)ncn3-c2ccc(NC(=O)Nc3ccc(Cl)c(C(F)(F)F)c3)cc2)cc1`, the growth is -55.2% (active).

For `CN1CCc2c(sc3ncnc(N/N=C/c4cn(-c5ccccc5)nc4-c4ccc(Cl)cc4)c23)C1`, the growth was 23.8% (inactive).

`CC1(c2ccccc2)NC(=O)N(CC(=O)Nc2ccc(C(=O)/C=C/c3ccc(Br)cc3)cc2)C1=O` (centres undefined): the growth is 39.5% (inactive).

As to `O=C(CN1CCN(c2ncnc3c2cnn3-c2ccccc2)CC1)Nc1nncs1`, the growth was -95.7% (active).

In the case of `COc1ccc(C=CC(=O)c2ccc(-n3c(C)nc4c(cnn4-c4ccccc4)c3=O)cc2)cc1`, the growth is 75% (inactive).

For `O=C(c1ccc(-n2c(=O)[nH]c3ccccc3c2=O)cc1)N1CCOCC1`, the growth was 89% (inactive).
